Laboratory results from the supplement of paper PMC9023506.
Where a name gives a salt, the structure may show the parent alone.

Test system: Danio rerio larvae (5 dpf)
Test: activity during period 15 (no stimuli), difference vs DMSO (percentage points (treated minus DMSO)); higher = more of the behaviour than the DMSO vehicle control
Conditions: 10 µM; exposure time: 3 h pre-incubation + 3 h imaging
Procedure: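 5-dpf wild-type zebrafish larvae were imaged in 96-well plates. They were treated with 190 Tocris FDA-approved drugs at 10 µM (1 µl/ml DMSO) for 3 h before and 3 h during imaging at 28.5 °C, 48 larvae per drug. Automated image analysis gave % time moving and optomotor responses. Values are drug group mean minus DMSO vehicle mean (n=844), in percentage points, for 10 behaviours.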

| SMILES | activity during period 15 |
| --- | --- |
| CN1CCN2c3ncccc3Cc3ccccc3C2C1 (stereo not given) [Mirtazapine] | 4.7 |
| C[C@@H]1C[C@H]2[C@@H]3CCC4=CC(=O)C=C[C@]4(C)[C@@]3(F)[C@@H](O)C[C@]2(C)[C@@]1(O)C(=O)CO [Dexamethasone] | 2.91 |
| OCCN1C[C@H](O)[C@@H](O)[C@H](O)[C@H]1CO [Miglitol] | -4.45 |
| CC(=O)Oc1cc2c(s1)CCN(C(C(=O)C1CC1)c1ccccc1F)C2 (stereo not given) [Prasugrel] | 11.8 |
| CCCCNc1cc(C(=O)O)cc(S(N)(=O)=O)c1Oc1ccccc1 [Bumetanide] | -2.8 |
| O=C1CCc2ccc(OCCCCN3CCN(c4cccc(Cl)c4Cl)CC3)cc2N1 [Aripiprazole] | 4.18 |
| NC(=O)N1c2ccccc2C=Cc2ccccc21 [Carbamazepine] | -0.716 |
| CN(C)CCc1c[nH]c2ccc(Cn3cncn3)cc12 [Rizatriptan benzoate] | -3.72 |
| CCc1ccc(CCOc2ccc(CC3SC(=O)NC3=O)cc2)nc1 (stereo not given) [Pioglitazone hydrochloride] | -0.879 |
| CCCCCCCCc1ccc(CCC(N)(CO)CO)cc1 | -23.3 |
| CCCC1O[C@@H]2C[C@H]3[C@@H]4CCC5=CC(=O)C=C[C@]5(C)[C@H]4[C@@H](O)C[C@]3(C)[C@]2(C(=O)CO)O1 (stereo not given in full) [Budesonide] | 5.26 |
| C#C[C@]1(O)CC[C@H]2[C@@H]3CCC4=CC(=O)CC[C@@H]4[C@H]3CC[C@@]21CC [Levonorgestrel] | -6.07 |
| CNC(=O)c1ccccc1Sc1ccc2c(/C=C/c3ccccn3)n[nH]c2c1 [Axitinib] | 3.22 |
| C=C1[C@H](CO)[C@@H](O)C[C@@H]1n1cnc2c(=O)[nH]c(N)nc21 [Entecavir] | -0.773 |
| CN(C)CC/C=C1/c2ccccc2COc2ccc(CC(=O)O)cc21 [Olopatadine hydrochloride] | -6.62 |
| CC(=O)NC[C@H]1CN(c2ccc(N3CCOCC3)c(F)c2)C(=O)O1 [Linezolid] | -1.07 |
| Cc1nc(-c2ccc(OCC(C)C)c(C#N)c2)sc1C(=O)O [Febuxostat] | 10 |
| CC(=O)Oc1ccccc1C(=O)O [Aspirin] | -1.19 |
| COc1ccc(C[C@@H](C)NC[C@H](O)c2ccc(O)c(NC=O)c2)cc1 [Arformoterol tartrate] | 46.5 |
| CC(=O)Nc1ccc(O)cc1 [Acetaminophen] | 8.08 |

| SMILES | activity during period 15 |
| --- | --- |
| Nc1nc(F)nc2c1ncn2[C@@H]1O[C@H](CO)[C@@H](O)[C@@H]1O [Fludarabine] | -6.57 |
| Clc1ccc(COC(Cn2ccnc2)c2ccc(Cl)cc2Cl)c(Cl)c1 (stereo not given) [Miconazole nitrate] | -12.8 |
| CC[C@H](C)C(=O)O[C@H]1C[C@@H](C)C=C2C=C[C@H](C)[C@H](CC[C@@H]3C[C@@H](O)CC(=O)O3)[C@H]21 [Lovastatin] | -4.33 |
| O=C(O[C@@H]1C[C@@H]2C[C@H]3C[C@H](C1)N2CC3=O)c1c[nH]c2ccccc12 [Dolasetron mesylate] | -1.51 |
| CC[C@H]1OC(=O)[C@H](C)[C@@H](O[C@H]2C[C@@](C)(OC)[C@@H](O)[C@H](C)O2)[C@H](C)[C@@H](O[C@@H]2O[C@H](C)C[C@H](N(C)C)[C@H]2O)[C@](C)(O)C[C@@H](C)CN(C)[C@H](C)[C@@H](O)[C@]1(C)O [Azithromycin] | -17.4 |
| CCCc1nc2c(C)cc(-c3nc4ccccc4n3C)cc2n1Cc1ccc(-c2ccccc2C(=O)O)cc1 [Telmisartan] | -7.63 |
| COC(=O)C1=C(C)NC(C)=C(C(=O)OC(C)C)C1c1cccc2nonc12 (stereo not given) [Isradipine] | -12.3 |
| COc1ccc([C@@H]2Sc3ccccc3N(CCN(C)C)C(=O)[C@@H]2OC(C)=O)cc1 [Diltiazem hydrochloride] | -3.65 |
| CCCCC(=O)N(Cc1ccc(-c2ccccc2-c2nnn[nH]2)cc1)[C@H](C(=O)O)C(C)C [Valsartan] | 9.35 |
| CCOC(=O)[C@H](CCc1ccccc1)N[C@@H](C)C(=O)N1[C@H](C(=O)O)C[C@@H]2CCC[C@@H]21 [Ramipril] | -2.34 |
| Nc1nc2[nH]cc(CCc3ccc(C(=O)N[C@@H](CCC(=O)O)C(=O)O)cc3)c2c(=O)[nH]1 [Pemetrexed] | 1.39 |
| N#C[C@@H]1C[C@@H]2C[C@@H]2N1C(=O)[C@@H](N)C12CC3CC(CC(O)(C3)C1)C2 [Saxagliptin hydrochloride] | 5.2 |
| Cc1nnc(C(C)C)n1C1C[C@H]2CC[C@@H](C1)N2CC[C@H](NC(=O)C1CCC(F)(F)CC1)c1ccccc1 (stereo in doubt) [Maraviroc] | -3.11 |
| COC(c1ccccc1)(c1ccccc1)[C@H](Oc1nc(C)cc(C)n1)C(=O)O [Ambrisentan] | -4.72 |
| CC(C)[C@H]1CC[C@H](C(=O)N[C@H](Cc2ccccc2)C(=O)O)CC1 [Nateglinide] | -0.384 |
| CCCCCOC(=O)Nc1nc(=O)n([C@@H]2O[C@H](C)[C@@H](O)[C@H]2O)cc1F [Capecitabine] | 2.91 |
| CN[C@H]1CC[C@@H](c2ccc(Cl)c(Cl)c2)c2ccccc21 [Sertraline hydrochloride] | -26 |
| O=c1n(CCCN2CCN(c3cccc(Cl)c3)CC2)nc2ccccn12 [Trazodone hydrochloride] | 1.62 |
| COc1c(C)c2c(c(O)c1C/C=C(\C)CCC(=O)O)C(=O)OC2 [Mycophenolic acid] | 9.46 |
| OC(c1cc(C(F)(F)F)nc2c(C(F)(F)F)cccc12)C1CCCCN1 (stereo not given) [Mefloquine hydrochloride] | -1.13 |
